# The source made the active and inactive calls.
# Columns and labels:
# [1] = compounds binding Alexa647 anti-His antibody – biochemical, small-molecule microarray, 635 nm fluorescence, artefact control for SMM control protein annotation, primary screen (AID 1128); conditions: higher = more signal;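 also: score merges feature fluorescence with signal-to-noise for each printed compound spot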
# [2] = tested on: Human papillomavirus type 1a E7 protein (residues 1-88); experiment: HPV1a E7 small-molecule binders, primary screen, biochemical, small-molecule microarray, residues 1-88, 635 nm (AID 1129); conditions: small-molecule microarray binding, fluorescence 635 nm; higher = more signal
# [3] = target: Focal adhesion kinase 1 (Homo sapiens) (UniProt Q05397); experiment: PTK2 protein binding on printed compound slides – biochemical, small-molecule microarray, 635/667 nm fluorescence, BSA, DTT, primary screen (AID 1130); conditions: 635 nm fluorescence, higher = more signal;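 also: composite of spot emission at 667 nm and signal to noise over triplicate slides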
# [4] = tested on: Fibrinogen (Alexa647-labelled); experiment: Alexa647-fibrinogen binding to printed small molecules – biochemical, small-molecule microarray, 635/667 nm fluorescence, artefact control for SMM control-protein annotation, profiling panel (AID 1131); conditions: fibrinogen-A647 binding fluorescence, higher = more signal;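 also: z-score merges 667 nm fluorescence with per-spot signal-to-noise over triplicate slides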
# [5] = target: Follistatin (Homo sapiens) (UniProt P19883); experiment: FST protein binding to printed compounds – biochemical, small-molecule microarray, 635/667 nm fluorescence, primary screen (AID 1132); conditions: 635 nm fluorescence, higher = more signal
# [6] = target: Fibroblast growth factor 2 (Homo sapiens) (UniProt P09038); experiment: basic fibroblast growth factor binding to printed compounds – biochemical, small-molecule microarray, 635/667 nm fluorescence, primary screen (AID 1133); conditions: FGF2, fluorescence 635/667, higher = more signal
# [7] = JC-1 mitochondrial potential readout, lung cancer cells – cell-based, A549, JC-1 fluorescence, basal, 24 h, 100 nL, profiling panel (AID 1138); conditions: higher = more signal;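 also: A549 lung adenocarcinoma cells under basal conditions with no added stimulus; test concentration not given here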
# Lefty1 = Lefty1 protein binding to printed compounds – biochemical, small-molecule microarray, 635/667 nm fluorescence, primary screen (AID 1139); conditions: fluorescence 635/667, higher = more signal
# [8] = tested on: wheat germ agglutinin (Triticum aestivum), Alexa647-labelled; experiment: Alexa647-WGA lectin binding to printed small molecules – biochemical, small-molecule microarray, 635/667 nm fluorescence, artefact control for SMM control-protein annotation, profiling panel (AID 1140); conditions: WGA-A647 binding, 635 nm fluorescence, higher = more signal;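 also: score merges 667 nm feature emission with signal to noise over triplicate slides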
# [9] = target: Luciferin 4-monooxygenase (Photinus pyralis) (UniProt P08659); experiment: inhibition of purified Photinus pyralis luciferase – biochemical, luminescence, purified enzyme, 2006 set, primary screen (AID 1141); conditions: purified firefly luciferase, SteadyGlo luminescence, 30 min; higher = more signal, called active from +8 up or from −8 down;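 also: cell-free assay with purified firefly luciferase at 100 ng per well in PBS; test concentration not given here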
# Chain of Luciferin 4-monooxygenase (Photinus pyralis) (P08659 whole entry, looked up): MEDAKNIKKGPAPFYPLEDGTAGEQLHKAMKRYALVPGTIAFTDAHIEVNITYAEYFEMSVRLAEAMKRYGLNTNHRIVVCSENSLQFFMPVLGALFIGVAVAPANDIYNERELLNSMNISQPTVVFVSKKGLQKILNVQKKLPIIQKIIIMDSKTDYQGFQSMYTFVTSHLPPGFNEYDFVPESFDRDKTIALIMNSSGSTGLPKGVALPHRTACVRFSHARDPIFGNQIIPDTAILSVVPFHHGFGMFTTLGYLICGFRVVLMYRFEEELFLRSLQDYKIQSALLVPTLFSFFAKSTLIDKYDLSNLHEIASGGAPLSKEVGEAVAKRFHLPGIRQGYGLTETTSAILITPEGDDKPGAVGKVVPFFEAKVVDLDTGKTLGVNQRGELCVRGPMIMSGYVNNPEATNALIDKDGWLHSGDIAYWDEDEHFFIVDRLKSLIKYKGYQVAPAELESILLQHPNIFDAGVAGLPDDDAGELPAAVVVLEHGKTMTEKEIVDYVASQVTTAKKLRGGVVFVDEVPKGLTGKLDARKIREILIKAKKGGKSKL
# Chain of Focal adhesion kinase 1 (Homo sapiens) (Q05397 whole entry, looked up): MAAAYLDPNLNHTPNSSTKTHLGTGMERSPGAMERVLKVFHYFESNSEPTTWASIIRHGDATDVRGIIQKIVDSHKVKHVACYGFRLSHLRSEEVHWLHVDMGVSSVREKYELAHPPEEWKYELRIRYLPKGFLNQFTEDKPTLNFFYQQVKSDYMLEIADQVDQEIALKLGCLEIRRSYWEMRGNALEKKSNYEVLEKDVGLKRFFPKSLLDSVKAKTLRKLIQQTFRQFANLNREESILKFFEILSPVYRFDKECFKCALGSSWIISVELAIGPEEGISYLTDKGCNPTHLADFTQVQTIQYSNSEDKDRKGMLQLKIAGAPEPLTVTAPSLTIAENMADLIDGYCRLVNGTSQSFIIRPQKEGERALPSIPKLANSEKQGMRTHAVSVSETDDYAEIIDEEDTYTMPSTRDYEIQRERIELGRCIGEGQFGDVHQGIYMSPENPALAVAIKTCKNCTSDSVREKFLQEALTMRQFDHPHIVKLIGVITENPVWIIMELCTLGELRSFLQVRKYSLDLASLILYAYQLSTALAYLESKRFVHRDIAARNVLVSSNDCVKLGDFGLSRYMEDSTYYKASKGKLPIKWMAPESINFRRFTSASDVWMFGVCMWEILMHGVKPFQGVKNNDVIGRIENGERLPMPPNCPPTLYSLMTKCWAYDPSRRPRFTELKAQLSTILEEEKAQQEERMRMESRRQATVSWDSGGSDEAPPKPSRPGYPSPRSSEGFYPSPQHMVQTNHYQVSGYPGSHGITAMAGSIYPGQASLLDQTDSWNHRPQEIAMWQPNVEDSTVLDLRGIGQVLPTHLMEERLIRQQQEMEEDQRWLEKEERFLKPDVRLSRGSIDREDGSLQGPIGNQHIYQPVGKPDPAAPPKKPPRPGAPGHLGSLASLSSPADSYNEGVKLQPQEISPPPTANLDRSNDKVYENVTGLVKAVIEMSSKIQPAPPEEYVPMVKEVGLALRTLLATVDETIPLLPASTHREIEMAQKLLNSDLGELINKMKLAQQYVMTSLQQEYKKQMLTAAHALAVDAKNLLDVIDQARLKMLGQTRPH
# Chain of Fibroblast growth factor 2 (Homo sapiens) (P09038 whole entry, looked up): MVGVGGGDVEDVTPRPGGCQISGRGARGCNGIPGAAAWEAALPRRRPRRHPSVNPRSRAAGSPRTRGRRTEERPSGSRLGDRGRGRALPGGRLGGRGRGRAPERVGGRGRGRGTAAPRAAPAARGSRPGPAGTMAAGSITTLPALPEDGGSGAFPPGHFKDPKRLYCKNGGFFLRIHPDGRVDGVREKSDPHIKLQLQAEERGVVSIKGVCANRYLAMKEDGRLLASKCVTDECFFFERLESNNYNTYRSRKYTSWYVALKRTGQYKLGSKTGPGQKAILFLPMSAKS
# Chain of Follistatin (Homo sapiens) (P19883 whole entry, looked up): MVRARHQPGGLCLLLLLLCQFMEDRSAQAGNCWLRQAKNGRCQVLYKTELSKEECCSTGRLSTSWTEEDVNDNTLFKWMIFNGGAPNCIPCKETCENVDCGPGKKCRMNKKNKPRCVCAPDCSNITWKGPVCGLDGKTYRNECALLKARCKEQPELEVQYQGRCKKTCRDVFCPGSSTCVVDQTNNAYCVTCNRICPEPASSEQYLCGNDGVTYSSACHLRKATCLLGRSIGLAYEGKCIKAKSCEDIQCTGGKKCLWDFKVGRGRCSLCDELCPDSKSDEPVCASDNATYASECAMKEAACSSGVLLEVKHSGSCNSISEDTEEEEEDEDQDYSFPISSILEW
Structure (SMILES),composite z-score [1],composite z-score [2],composite z-score [3],composite z-score [4],composite z-score [5],composite z-score [6],z-score [7],composite z-score (Lefty1),composite z-score [8],z-score [9]
C=CCC(OC(C)=O)[C@@H]1[C@@H](N(Cc2cccc3ccccc23)C(=O)c2ccc(C)cc2)c2cc(OCCCO)ccc2N1C(=O)Cc1ccc(OC)cc1 (stereo not given in full),0.0508,-0.0914,0.183,0.342,0.695,-0.148,1.3,0.203,0.275,0.0544 (inactive)
CCCCCCCCCCC(O)C1C=CC2C(=O)N(Cc3ccccc3)C(=O)C2N1n1cnnc1 (stereo not given),-0.244,0.812,0.656,0.532,-0.238,-0.982,-1.27,0.486,0.493,0.892 (inactive)
CC(C)(C)OC(=O)CC[C@@]1(C(=O)O)N=C(c2ccc(OCCCO)cc2)O[C@@H]1c1ccccc1N=[N+]=[N-],1.5,0.826,2.08,0.482,0.589,-0.349,-1.49,-0.666,1.28,-12.1 (active)
CCOC(=O)C[C@H]1[C@H](OC(=O)c2ccc(C(=O)c3ccccc3)cc2)[C@@H](NC(=O)C2CCCCC2)c2cc(OCCCO)ccc2N1C(=O)c1ccccc1,0.447,0.881,0.211,0.636,0.27,0.0816,2.14,0.166,0.203,-0.46 (inactive)
COC(=O)[C@@]1(Cc2ccc(OC)cc2)[C@H]2c3cc(C(=O)N4CCCC4)n(CCc4c[nH]c5cc(F)ccc45)c3C[C@H]2CN1C(=O)c1ccccc1,1.46,1.25,0.861,0.994,1.23,0.303,0.509,0.0312,1.18,0.378 (inactive)
COc1ccc(C(=O)Nc2cccc(CN3C(=O)[C@]4(O[C@H](CC(=O)N5CCC[C@H]5CO)[C@@H]([Si](C)(C)c5ccc(OC)cc5)[C@@H]4C)c4ccccc43)c2)cc1,1.22,1.15,0.407,0.634,1.03,1.33,-0.407,0.728,0.595,-0.895 (inactive)
O=c1cccc(C=Cc2ccccc2)o1,-0.23,-0.191,-0.599,-0.58,-0.723,-1.63,0.302,-0.282,-0.531,1.35 (inactive)
COCCCNC(=O)[C@@]1(C)c2ccccc2C(=O)N(Cc2cc(C(F)(F)F)cc(C(F)(F)F)c2)[C@H]1c1ccc(CO)cc1,-0.12,-0.203,0.295,0.207,-0.672,-1.5,0.509,-0.191,0.0593,1.16 (inactive)
[N-]=[N+]=NCc1ccccc1C[C@@]1(C(=O)N2CCOCC2)N=C(c2ccc(OCCCO)cc2)O[C@@H]1c1ccccc1CN=[N+]=[N-],3.09,1.25,0.829,0.978,1.05,0.684,0.74,0.365,1.3,-0.832 (inactive)
C=C(C(=O)CC[C@H](OC(C)=O)c1ccc(OCCO)cc1)C(C)C,0.772,-0.02,-0.381,0.711,1.4,0.911,-0.217,1.45,0.0674,-0.503 (inactive)
CC(C)=CCCC(C)=CC(O)C1C=CC2C(=O)N(c3ccccc3)C(=O)C2N1Nc1ccccc1 (stereo not given),1.79,1.18,0.63,1.01,1.14,0.227,-0.773,0.16,1.3,0.0145 (inactive)
O=C(CS)NCCCCCCNC(=O)[C@H]1C[C@H]2C(=O)NCC(=O)N2[C@H]1c1ccc(O)cc1,0.0346,-0.591,0.147,-0.634,1.11,0.697,0.139,-0.0467,-0.223,-0.199 (inactive)
CC(C)CNC(=O)[C@@]1(c2ccc([N+](=O)[O-])cc2)CC(=O)N(CC23CC4CC(CC(C4)C2)C3)[C@@H]1c1ccc(CO)cc1,0.943,0.662,0.24,-0.0362,0.946,1.1,2.5,0.0651,0.358,-1.61 (inactive)
COc1ccc([Si](C)(C)[C@@H]2[C@@H](CCn3cc([C@H](O)c4ccccc4)nn3)O[C@]3(C(=O)N(Cc4cccc(N5CCOC5=O)c4)c4ccccc43)[C@H]2C)cc1,-1.11,-0.576,-0.753,-1.23,-1.68,-0.977,2.14,-1.31,-0.452,-1.5 (inactive)
COc1cc2c(cc1O)C(C)N(Cc1cccc(OC(F)(F)F)c1)CC2 (stereo not given),1.72,1.13,-0.135,0.966,0.659,-0.258,-0.681,0.108,0.984,1.35 (inactive)
CC(C)(C)OC(=O)CC[C@]1(C(=O)N2CCCCC2)N=C(c2ccc(OCCCO)cc2)O[C@H]1c1ccccc1N=[N+]=[N-],2.92,1.26,1.91,0.753,0.771,1.6,2.83,0.513,0.971,-12.8 (active)
CCOC(=O)C1=CC[C@@H](c2ccccc2)N(S(=O)(=O)c2ccc(C)cc2)[C@H]1C(=O)OCC,0.558,1.2,1.17,0.0499,0.305,-0.128,1.84,-0.238,0.951,0.693 (inactive)

Structure (SMILES),composite z-score [1],composite z-score [2],composite z-score [3],composite z-score [4],composite z-score [5],composite z-score [6],z-score [7],composite z-score (Lefty1),composite z-score [8],z-score [9]
CN(C)C(=O)[C@]1(CCC(=O)OC(C)(C)C)N=C(c2ccc(OCCCO)cc2)O[C@@H]1c1ccccc1N=[N+]=[N-],0.128,1.3,0.383,0.996,1.25,0.347,0.752,-0.037,1.15,-7.84 (inactive)
C=C[C@H](COC(C)=O)N(Cc1ccc(OC(C)=O)c(OC)c1)S(=O)(=O)c1ccc(Br)cc1,1.29,1.12,-0.174,0.59,1.37,1.75,1.15,1.02,0.492,0.271 (inactive)
COC(=O)[C@@]1(Cc2ccccc2)[C@H]2c3cc(C(=O)N(C)C)n(Cc4c(-c5ccccc5)noc4C)c3C[C@H]2CN1C(=O)c1ccccc1,2.29,1.22,1.21,0.968,0.212,-0.533,0.582,-0.579,1.17,1.49 (inactive)
CC(=O)NCCCC[C@@H]1NC(=O)[C@@H]2C[C@H](C(=O)NCCCCCCNC(=O)CS)[C@H](c3ccc(O)cc3)N2C1=O,3.39,0.964,0.208,0.224,0.304,0.104,-0.177,0.236,0.418,-0.557 (inactive)
COCCOC(=O)N1C(=O)[C@@]2(c3cc(C#CC4=CCCCC4)ccc31)[C@H](C(=O)NC[C@H](O)c1ccccc1)[C@H]1C(=O)O[C@H](c3ccccc3)[C@H](c3ccccc3)N1[C@@H]2c1ccc(O)cc1,0.0524,1.19,0.703,0.86,1.32,1.32,-1.23,0.861,0.845,-1.31 (inactive)
Cc1cc(C)c(C(O)C2C=CC3C(=O)N(c4ccccc4)C(=O)C3N2Nc2ccc(C#N)cc2)c(C)c1 (stereo not given),1.21,1.23,0.388,0.912,0.509,0.312,-0.613,0.302,1.03,-0.75 (inactive)
CC(C)NC(=O)[C@@]1(Cc2ccccc2I)c2ccccc2C(=O)N(Cc2ccccc2)[C@H]1c1ccc(CO)cc1,3.2,1.19,1.05,0.387,1.29,1.07,0.188,1.19,0.131,0.277 (inactive)
O=C(CS)NCCCCCCNC(=O)[C@H]1C[C@H]2C(=O)N3CCC[C@H]3C(=O)N2[C@H]1c1cccc(OCCO)c1,1.7,1.23,0.615,0.0353,1.28,1.19,-0.145,0.731,0.658,-0.135 (inactive)
COCCOC(=O)N1C(=O)[C@@]2(c3ccccc31)[C@H](C(=O)Nc1nc3ccccc3s1)[C@H]1C(=O)O[C@H](c3ccccc3)[C@H](c3ccccc3)N1[C@@H]2c1ccc(OCCO)cc1,1.8,1.17,0.462,0.962,1.33,0.826,-2.32,1.33,0.992,-2.11 (inactive)
C=C(COC)/C(=C/C[C@H](OC(=O)c1ccncc1)c1cccc(OCCO)c1)c1cc(C(=O)OC)ccc1OC,0.844,1.1,0.381,0.317,0.127,0.245,1.48,0.819,0.0332,-1.04 (inactive)
NCCCCCNC(=O)[C@H]1C[C@H]2C(=O)NCC(=O)N2[C@H]1c1cccc(OCCO)c1,0.524,0.817,0.369,0.909,1.26,1.08,0.431,1.5,0.739,0.199 (inactive)
O=C(NCc1ccccc1)[C@]1(CCS(=O)(=O)c2ccccc2)N=C(c2ccc(OCCCO)cc2)O[C@@H]1c1ccccc1,1,1.18,0.471,0.939,0.919,-0.0072,-0.864,0.469,0.785,0.781 (inactive)
[N-]=[N+]=NCc1ccccc1C[C@@]1(C(=O)NCC(O)CO)N=C(c2ccc(OCCCO)cc2)O[C@@H]1c1ccccc1CN=[N+]=[N-] (stereo not given in full),-0.0645,1.23,0.919,0.971,1.28,1.6,0.16,-0.83,0.91,0.782 (inactive)
C=C(COC)C(=O)CC[C@H](OC(C)=O)c1cccc(OCCO)c1,-0.704,-0.586,-0.138,-0.708,1.2,1.49,-0.37,-0.332,-1.16,-0.679 (inactive)
CCC(CC)C(O)C1C=CC2C(=O)N(c3ccccc3)C(=O)C2N1Nc1ccc(C#N)cc1 (stereo not given),1.74,1.27,0.813,0.991,0.816,-0.177,-0.111,0.0695,1.21,-0.27 (inactive)
COC(=O)[C@@]1(Cc2ccccc2)N=C(c2ccc(OCCCO)cc2)O[C@H]1c1ccccc1N=[N+]=[N-],2.72,1.14,-0.0746,0.0857,1.41,1.53,1.35,0.718,1.2,-13.8 (active)
